# Data published in PubChem BioAssay.
# Values without a mark were called inactive. Activity calls are given as the source filed them. Cut-off read from the data, not from the text of the source, unless noted: active = inhibition above about 42%; inactive = the rest.
# How the values were obtained:
# [1] = StAR promoter reporter inhibitors, counter-screen for LRH-1 inverse agonist project, cell-based, luminescence, high throughput (AID 651611; in the data active = inhibition above about 28%); conditions: StAR promoter luciferase reporter counterscreen, at 3.6 µM, active compounds read high
# [2] = target: Nuclear receptor subfamily 5 group A member 2 (Homo sapiens) (UniProt O00482); assay: LRH-1 (NR5A2) inverse agonists, retest, confirmation, cell-based, luminescence (AID 651613); conditions: cell-based LRH-1 luciferase reporter, inverse agonism; at 3.6 µM; active compounds read high;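 note: HEK293T cells co-transfected with LRH-1 and StAR promoter luciferase reporter; 0% = vehicle wells and 100% = parental cells lacking receptor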
# [3] = target: Steroidogenic factor 1 (Homo sapiens) (UniProt Q13285); assay: SF1 (NR5A1) inverse agonists, counter-screen for LRH-1 inverse agonist project, cell-based, luminescence, high throughput (AID 651614; in the data active = inhibition above about 44%;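 note: cells cotransfected with StAR promoter reporter and SF1 expression vector; 0% = vehicle on cells with receptor and 100% = vehicle on cells lacking receptor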); conditions: cell-based SF1 luciferase reporter, at 3.6 µM, active compounds read high
# [4] = VP16 transactivation reporter inhibitors, counter-screen for LRH-1 inverse agonist project, cell-based, luminescence, high throughput (AID 651615; in the data active = inhibition above about 33%); conditions: Gal4-VP16 luciferase reporter cells, at 3.6 µM, active compounds read high
# Steroidogenic factor 1 (Homo sapiens), sequence (Q13285 whole entry, looked up, the tested form may be a part): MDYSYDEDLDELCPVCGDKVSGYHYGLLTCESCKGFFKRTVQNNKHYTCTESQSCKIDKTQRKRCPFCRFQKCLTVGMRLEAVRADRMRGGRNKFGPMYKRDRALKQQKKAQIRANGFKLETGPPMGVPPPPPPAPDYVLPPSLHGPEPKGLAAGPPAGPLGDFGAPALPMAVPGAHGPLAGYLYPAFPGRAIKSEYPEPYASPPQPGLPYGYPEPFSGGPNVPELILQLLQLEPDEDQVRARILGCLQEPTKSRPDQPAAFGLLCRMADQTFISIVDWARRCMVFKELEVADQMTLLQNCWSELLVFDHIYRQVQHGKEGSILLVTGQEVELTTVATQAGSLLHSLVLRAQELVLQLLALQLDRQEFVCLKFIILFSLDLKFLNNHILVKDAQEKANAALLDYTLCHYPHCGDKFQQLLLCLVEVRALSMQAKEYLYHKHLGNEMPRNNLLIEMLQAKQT
# Nuclear receptor subfamily 5 group A member 2 (Homo sapiens), sequence (O00482 whole entry, looked up): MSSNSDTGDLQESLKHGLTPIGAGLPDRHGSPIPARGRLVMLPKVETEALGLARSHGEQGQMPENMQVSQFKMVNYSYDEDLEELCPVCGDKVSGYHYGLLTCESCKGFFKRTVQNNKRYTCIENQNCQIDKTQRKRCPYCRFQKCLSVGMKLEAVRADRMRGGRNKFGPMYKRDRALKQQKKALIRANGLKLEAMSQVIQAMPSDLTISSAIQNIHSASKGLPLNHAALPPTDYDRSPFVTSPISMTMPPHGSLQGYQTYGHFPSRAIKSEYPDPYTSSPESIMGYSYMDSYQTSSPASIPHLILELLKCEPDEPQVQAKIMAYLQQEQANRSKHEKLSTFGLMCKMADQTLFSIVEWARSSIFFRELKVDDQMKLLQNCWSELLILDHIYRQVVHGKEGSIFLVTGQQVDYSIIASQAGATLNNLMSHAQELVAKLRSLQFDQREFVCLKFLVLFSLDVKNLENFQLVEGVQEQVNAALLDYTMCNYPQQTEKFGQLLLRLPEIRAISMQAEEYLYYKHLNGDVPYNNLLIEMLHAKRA
SMILES,inhibition [1],inhibition [2],inhibition [3],inhibition [4]
COC(=O)c1ccc(COc2ccc(/C=N/NC(N)=S)cc2)o1,17.7%,55.8% (active),59% (active),15.7%
Nc1ccccc1Nc1ccncc1[N+](=O)[O-],0.62%,55.8% (active),63.3% (active),-1.54%
CC(=O)CSc1nc(N)c(C#N)c(-c2cccs2)c1C#N,31.5% (active),57.7% (active),62.7% (active),35% (active)
Cc1cc(C)c2c(C)c(C(=O)NCc3ccncc3)oc2c1,9.09%,46.3% (active),38.3%,7.5%
CCOc1ccc(NC(=O)CN2CCN(CC(=O)Nc3ccc(OC)cc3)CC2)cc1,9.49%,58.5% (active),56.2% (active),8.13%
Cn1c(CN2CCN(c3cccc(Cl)c3)CC2)nc2ccccc21,-11.3%,23.1%,36.9%,-12.9%
COc1cc(/C=N/Nc2snc(SC)c2C#N)ccc1O,13.1%,28.3%,44.1% (active),-90.8%
CCN(CC)C(=O)CSc1nc2ccc(NC(=O)CSc3nccn3C)cc2s1,-37.7%,0.81%,7.59%,-9.75%
Cc1ccc(Cl)cc1NC(=O)COC(=O)CC(C)(C)C,28.3% (active),62.4% (active),60.2% (active),-10.5%
CCC(=O)Nc1nnc(SCC(=O)NCCc2ccc(OC)c(OC)c2)s1,12.9%,55.6% (active),57.3% (active),-15.4%
COc1cc(/C=C2/SC(=Nc3ccc(O)cc3)NC2=O)ccc1O,38.7% (active),48.5% (active),43.5% (active),-31.2%
CCC(NC(=O)CCl)c1ccc(C)cc1 (stereo unspecified),29.5% (active),67.3% (active),53.9% (active),-27.2%
COc1ccc(NC(=O)CSC2=C(C#N)C(c3ccco3)C3=C(CCCC3=O)N2)c(OC)c1 (stereo unspecified),14%,55.5% (active),52.5% (active),-14.7%
COC(=O)c1ccc(NC(=O)CSC2=NCCN2)cc1,-0.27%,54.5% (active),43.8% (active),4.09%
Cn1c(CCNC(=O)c2cccs2)nnc1SCC(=O)N1CCN(c2ccccc2)CC1,7.98%,29.8%,28.4%,0.01%
CC(Cl)C(=O)Nc1ncc(C(F)(F)F)cc1Cl (stereo unspecified),13.3%,58.9% (active),51.3% (active),-7.63%
O=C(CN1C(=O)C(c2ccc(F)cc2)=NC12CCCC2)Nc1ccc(F)cc1,23.4%,52.2% (active),49.4% (active),38.4% (active)
Cc1ccc(NC(=O)CSc2nsc(SCC(=O)Nc3ccc(C)cc3C)c2C#N)c(C)c1,13.3%,46.1% (active),34.5%,-0.96%
CC(=O)Nc1cccc(C(=O)OCC(=O)N2CCN(C(=O)COC(=O)c3cccc(NC(C)=O)c3)CC2)c1,21.9%,55.5% (active),47.6% (active),-10.3%
CCNc1nc(-c2sc(NC(=O)C(C)(C)C)nc2C)c(-n2cc(-c3ccccc3)nn2)s1,60.9% (active),27.6%,41.4%,35.7% (active)
CCOc1ccc(CCNC(=O)COC(=O)c2cc([N+](=O)[O-])ccc2N2CCOCC2)cc1OCC,9.91%,58.4% (active),56.6% (active),-11.1%
O=C(Nc1cc(-c2nc3ncccc3o2)ccc1Cl)c1ccc([N+](=O)[O-])o1,15.3%,52.2% (active),53.2% (active),-25.6%
COc1ccccc1-n1c(SCC(=O)Nc2ccc(F)cc2)nc2c(c1=O)SCC2,10.4%,54.9% (active),55.9% (active),-9%
O=C(Nc1nccs1)c1ccc(S(=O)(=O)NCC2CCCCC2)cc1,6.64%,41.7% (active),42.4%,33.3% (active)
CCCc1cc(=O)oc2c(C)c(OCC(=O)NCCN3CCOCC3)ccc12,6.59%,43.8% (active),46.3% (active),-19.2%
CCOC(=O)CC1CCCCN1C(=O)c1cc(COc2cccc3cnccc23)on1 (stereo unspecified),39% (active),58.9% (active),62.1% (active),61.4% (active)
NC(=S)N/N=C/c1ccc([N+](=O)[O-])cc1,6.27%,42.7% (active),39.8%,-3.22%

SMILES,inhibition [1],inhibition [2],inhibition [3],inhibition [4]
COc1ccc(/C=C/C(=O)c2cc(F)ccc2OC(=O)c2ccccc2C)cc1OC,52.9% (active),41.1%,44.9% (active),40.4% (active)
C/C(=N\NC(N)=S)C1(C)CCCCC1,20.6%,57.1% (active),53.3% (active),29.4%
Cc1c(C(=O)NC(C)c2ccncc2)oc2ccccc12 (stereo unspecified),-19.6%,44.2% (active),42.9% (active),-7.87%
CCOc1ccc(CCNC(=O)CN2C(=O)NC3(CCc4ccccc43)C2=O)cc1OCC (stereo unspecified),13.9%,49.8% (active),45.7% (active),-14%
O=C(COc1ccc2c3c(c(=O)oc2c1)CCCC3)NCc1ccccn1,2.43%,57.6% (active),56.7% (active),-9.09%
CC(C)(Oc1ccc(Cl)cc1)C(=O)OCC(=O)NCCc1ccccc1,10.5%,45.2% (active),46.8% (active),4.06%
Clc1ccc(COc2cccc(CNCc3ccncc3)c2)cc1,2.94%,62.4% (active),57.7% (active),26%
CCC(C)(C)n1nnnc1CN1CCC(O)(c2cccc(C(F)(F)F)c2)CC1,8.87%,41.6% (active),57.2% (active),-2.12%
O=C(c1ccco1)N1CCCC(N2CCN(c3cccc(C(F)(F)F)c3)CC2)C1 (stereo unspecified),-1.93%,51% (active),47.7% (active),11.1%
Cc1nc(C)c(-c2csc(Nc3cccnc3)n2)s1,-12.1%,41.5% (active),35.4%,-47.9%
O=C(CSc1ncnc2c1cnn2-c1ccccc1)Nc1ccc2c(c1)OCO2,11%,55.6% (active),48.5% (active),-7.58%
O=C(Cn1ncc(Cl)c(Cl)c1=O)Nc1ccc2c(c1)OCO2,-10.7%,38.1%,47.4% (active),-13.7%
O=C(Nc1cccc(NC(=O)c2ccccc2Cl)c1)c1ccc([N+](=O)[O-])o1,33.1% (active),58.8% (active),66.8% (active),-5.43%
Cc1cc(C)nc(N/N=C/c2ccc([N+](=O)[O-])o2)n1,8.46%,57.7% (active),42.5%,-4.48%
Cc1cc(C(=O)CSc2nnnn2-c2ccccc2)c(C)n1-c1ccc2c(c1)OCO2,0.11%,42.3% (active),28.5%,27.6%
COc1ccc(-c2cnc3c(NC=O)cc(-c4ccc(S(C)(=O)=O)cc4)cn23)cc1OC,-4.42%,63% (active),58.1% (active),30.2%
O=C(COC(=O)Cc1ccc(F)cc1)NCCc1ccccc1,3.74%,37.8%,36.3%,-0.51%
COc1cc2c(cc1OC)CN(C(=O)Cn1ccccc1=O)CC2,16.3%,56.6% (active),57.1% (active),6.2%
O=C(C(=Cc1ccccc1)CN1CCCCC1)c1ccccc1,36.4% (active),66.8% (active),75.1% (active),82.8% (active)
COc1ccc(NC(=O)CSc2nnc3ccc(-c4cccnc4)nn23)cc1OC,7.32%,42.1% (active),41.9%,-8.78%
O=C(CCl)Nc1ccc(S(=O)(=O)NC2=NCCCCC2)cc1,41.5% (active),62% (active),61% (active),17.7%
COc1cc(N)c2ncccc2c1Br,16.6%,17.8%,26.6%,-4.59%
CC(C)CNC(=O)COC(=O)c1c2c(nc3ccccc13)/C(=C/c1cccs1)CC2,-15.9%,4.19%,-12.8%,-8.73%
NS(=O)(=O)c1ccc(O)c(NC(=O)c2ccc([N+](=O)[O-])o2)c1,13.8%,67.2% (active),61.2% (active),2.28%
O=C(CSc1n[nH]c(-c2ccccc2)n1)Nc1ccc(N2CCOCC2)cc1,1.99%,56.6% (active),49% (active),-15.3%
Cc1ccc2c(c1)N(C)/C(=C/c1cccc[n+]1C)S2,28% (active),61.8% (active),64% (active),67% (active)
Cc1nn(Cc2ccc(Cl)cc2)c(C)c1NC(=O)c1ccc([N+](=O)[O-])cc1,36.1% (active),55.9% (active),50% (active),-3.45%
